FUS yeast rescue = suppressors of FUS proteinopathy in yeast. 390,000 compounds, 0.24% hits. Potency, µM (top dose mostly 76.6 µM), usual class: activators. S. cerevisiae FUS-expressing, growth rescue, OD600, 24 h;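 also: plate controls were DMSO vehicle for no effect and reference control for full effect; nearly all actives have a fitted effect of over 55% in size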
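Galactose (2%) drives FUS expression in yeast precultured in raffinose; seeding density OD 0.005. Test compounds incubated 24hr at 30C and 99% humidity before absorbance at 600 nm was measured.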
TDP43 rescue = TDP-43 toxicity inhibition in yeast. 410,000 compounds, 1.8% hits. TDP-43 expressing yeast growth rescue, BacTiter-Glo, 24 h. Potency, µM (doses to about 46.1 µM), for the others: at the highest dose growth rescue (activation), most hits filed as activators; also: % of control where 0% means no effect; nearly all actives have a fitted effect of over 50% in size
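Yeast expressing TDP-43 (pregrown in raffinose, seeded at OD600=0.02 in galactose medium) exposed to compounds 24 hr at 30 deg C. Growth read by BacTiter-Glo luminescence; rescue of toxicity appears as increased signal.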
aSyn yeast inh = rescues yeast growth from alpha-synuclein toxicity; 370,000 compounds, 0.14% hits; Yeast expressing alpha-synuclein, growth rescue, BacTiter-Glo, 24 h; Potency, µM (top dose mostly 46.1 µM), without a hit: top-dose growth rescue (activation), hits mostly activators; also: % of control where 0% means no effect; nearly all actives have a fitted effect of over 65% in size
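Rescue of yeast growth: cells expressing toxic alpha-synuclein, induced in galactose at OD600 0.02, incubated with compound 24 h at 30 C. ATP luminescence quantified growth; inhibitors of toxicity appear as activators.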
Abeta yeast res = A-beta toxicity reversal in yeast; yeast expressing A-beta42, growth rescue, OD600, 48 h; response scale: 0% DMSO, 100% iron-clioquinol control; Potency, µM (titrated, usually from 46.1 µM), hits mostly activators; 410,000 compounds, 0.063% hits; also: nearly all actives have a fitted effect of over 55% in size
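Yeast A-beta toxicity model in growth medium with pinned compounds, 48 h at 30 C; growth read as absorbance at 600 nm. Normalized to FeCl3/clioquinol equimolar mix (positive) and DMSO (negative).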
Active calls of the source: *; [ ] = remark or other dose. Hits are enriched below; roughly 2.1% of the tested compounds scored in any of these assays. Calls follow the shape of the dose curve; as a rule, active = well fitted curve in the direction sought with a large enough effect; inconclusive = small, poorly fitted or top-dose-only effect, or another doubt; inactive = no such curve, though single readings can be large; an effect the other way counts as inactive or inconclusive. Potency is read from the fitted curve at half-maximal effect.

Results for Cn1cc(Cl)c(/C(N)=N/OC(=O)c2ccccc2C(F)(F)F)n1 ?
FUS yeast rescue: inactive; TDP43 rescue: 20µM*; aSyn yeast inh: 3%; Abeta yeast res: inactive

What do the screens show for `S=c1[nH]nc(COc2ccccc2)n1/N=C/c1ccc(Cl)cc1`?
FUS yeast rescue: inactive; TDP43 rescue: 11%; aSyn yeast inh: 4%; Abeta yeast res: inactive

How did Cc1ccccc1CNc1nc(N(C)C)nc2c1cnn2C do in these assays?
FUS yeast rescue: inactive; TDP43 rescue: 20µM*; Abeta yeast res: inactive

What do the screens show for `CCn1c2ccccc2c2cc(/C=C(/C#N)C(N)=S)ccc21`?
TDP43 rescue: 32µM*; aSyn yeast inh: 1%; Abeta yeast res: inactive

Results for COc1ccccc1N=c1sc2ccccc2n1C ?
FUS yeast rescue: inactive; TDP43 rescue: -11%; aSyn yeast inh: -6%; Abeta yeast res: inactive

How did Cn1nnnc1N=N/C(=N/Nc1ccccc1)c1ccccc1 do in these assays?
FUS yeast rescue: inactive; TDP43 rescue: inconclusive; aSyn yeast inh: 3.2µM*; Abeta yeast res: inconclusive

What do the screens show for `Brc1cccc(Nc2nc(-c3cccnc3)cs2)c1`?
FUS yeast rescue: inactive; TDP43 rescue: 3.2µM*; aSyn yeast inh: -8%; Abeta yeast res: inactive

Results for COc1cccc(C2=NN(S(C)(=O)=O)C(c3cn(-c4ccccc4)nc3-c3cccs3)C2)c1 (stereo not given) ?
FUS yeast rescue: inactive; TDP43 rescue: 16%; Abeta yeast res: inactive

Results for O=C(Nc1nnc(-c2ccc3c(c2)CCCC3)o1)c1ccccc1 ?
FUS yeast rescue: inactive; TDP43 rescue: 5µM*; aSyn yeast inh: inconclusive; Abeta yeast res: inconclusive

Results for CN(C)c1ccc(/C=C/c2ccnc3ccc(-c4ccccc4)cc23)cc1 ?
aSyn yeast inh: 8%

Results for c1ccc(OCCNc2ccn3nc(-c4ccccc4)cc3n2)cc1 ?
FUS yeast rescue: inactive; TDP43 rescue: 27%; aSyn yeast inh: 3%; Abeta yeast res: inactive

What do the screens show for `C=CCNC(=S)NN=C1CCCCCCC1`?
FUS yeast rescue: inactive; TDP43 rescue: -3%; aSyn yeast inh: -8%; Abeta yeast res: 8.9µM*

What do the screens show for `O=C(NCC1CCCO1)C(c1ccc(F)cc1)N(CC1CCCO1)C(=O)c1ccc(-c2ccccc2)[nH]1` (stereo not given)?
FUS yeast rescue: inactive; TDP43 rescue: 7%; aSyn yeast inh: -9%; Abeta yeast res: inactive

How did Cc1ccccc1OCc1nc(-c2cccnc2)no1 do in these assays?
FUS yeast rescue: inactive; TDP43 rescue: 11µM*; aSyn yeast inh: 11%; Abeta yeast res: inactive

Results for Oc1cccc(-n2nnnc2SCc2ccccc2F)c1 ?
FUS yeast rescue: inactive; TDP43 rescue: 22µM*; aSyn yeast inh: -5%; Abeta yeast res: inactive

How did Cc1ccccc1OCC(=O)NNC(=S)NC(=O)c1ccco1 do in these assays?
FUS yeast rescue: inactive; TDP43 rescue: 7.1µM*; aSyn yeast inh: inconclusive; Abeta yeast res: inconclusive

Results for O=S(=O)(c1cccc(F)c1)N1CCN(c2nc(-c3cccs3)nc3ccccc23)CC1 ?
aSyn yeast inh: 1%

Results for Cc1ccc2[nH]c(-c3cccc(N)c3)cc2c1 ?
FUS yeast rescue: inconclusive; TDP43 rescue: 22µM*; aSyn yeast inh: 12%; Abeta yeast res: inactive

What do the screens show for `CN(C)/C=N/c1nc2nccc(-c3ccccn3)n2n1`?
FUS yeast rescue: inactive; TDP43 rescue: 10%[9.22 µM]; aSyn yeast inh: -2%; Abeta yeast res: inactive

What do the screens show for `COc1ccc(NC(=S)NC(C)Cc2cccs2)cc1` (stereo not given)?
FUS yeast rescue: inactive; TDP43 rescue: inconclusive; aSyn yeast inh: 1%; Abeta yeast res: inconclusive

What do the screens show for `Cc1ccc(C(=O)NNC(=O)C2CC2)cc1Br`?
FUS yeast rescue: inactive; TDP43 rescue: 8%; aSyn yeast inh: -1%; Abeta yeast res: inactive

How did Cc1ccc(CONS(=O)(=O)c2cc(C)ccc2C)cc1 do in these assays?
FUS yeast rescue: inactive; TDP43 rescue: 32µM*; aSyn yeast inh: -57%; Abeta yeast res: inactive

Results for COc1ccc2c(c1)-c1nc(NC(=O)c3cccs3)sc1CC2 ?
FUS yeast rescue: inconclusive; TDP43 rescue: 18µM*; aSyn yeast inh: -2%; Abeta yeast res: inactive

How did S=c1[nH]nc(COc2ccc(Cl)cc2)n1Cc1ccco1 do in these assays?
FUS yeast rescue: inactive; TDP43 rescue: inconclusive; aSyn yeast inh: 5%; Abeta yeast res: 13µM*

How did Cc1ccc(SCC(=O)c2c(C)nc3ccccn23)cc1 do in these assays?
FUS yeast rescue: inactive; TDP43 rescue: -16%[0.397 µM]; aSyn yeast inh: -1%; Abeta yeast res: inactive

How did CN1/C(=C/C(=O)CSc2ccccc2C(=O)O)C(C)(C)c2ccccc21 do in these assays?
FUS yeast rescue: inactive; TDP43 rescue: 20µM*; aSyn yeast inh: 9%; Abeta yeast res: inconclusive

Results for CCC1(C(=O)c2ccc(Cl)cc2)C2c3ccccc3OC(=O)C21C(=O)Nc1ccccc1 (stereo not given) ?
TDP43 rescue: 2%; aSyn yeast inh: 14µM*; Abeta yeast res: inactive

What do the screens show for `Fc1ccc(NC(=S)NCc2ccccc2Cl)cc1`?
FUS yeast rescue: inactive; TDP43 rescue: -7%; aSyn yeast inh: 3%; Abeta yeast res: inconclusive

How did CC(C)(C)NC(=O)C(c1cc2ccccc2o1)n1c(=O)c(-c2cc3ccccc3[nH]2)nc2ccccc21 (stereo not given) do in these assays?
FUS yeast rescue: inconclusive; TDP43 rescue: 12%; aSyn yeast inh: 8.9µM*; Abeta yeast res: inconclusive

Results for Cc1ccc(S(=O)(=O)Nc2cccc3cccnc23)cc1 ?
FUS yeast rescue: inactive; TDP43 rescue: 35µM*; aSyn yeast inh: inconclusive; Abeta yeast res: inactive

What do the screens show for `O=C(Nc1ccccc1)C(Cl)C(=O)c1ccccc1` (stereo not given)?
FUS yeast rescue: inactive; TDP43 rescue: -93%; aSyn yeast inh: -69%; Abeta yeast res: inactive

Results for O=C(COc1ccccc1C(=O)OCC(=O)N1CCOCC1)Nc1ccc(Br)cc1 ?
aSyn yeast inh: 1%

What do the screens show for `CC1CCc2sc3nc(NCc4ccco4)n4ncnc4c3c2C1` (stereo not given)?
FUS yeast rescue: inactive; TDP43 rescue: 25µM*; aSyn yeast inh: 0%; Abeta yeast res: inactive

Results for O=C(NCc1ccc(Cl)c(Cl)c1)c1cc(C2CCCCN2C(=O)CCc2ccccc2)on1 (stereo not given) ?
FUS yeast rescue: inconclusive; TDP43 rescue: 8%; aSyn yeast inh: inconclusive; Abeta yeast res: inactive

How did COc1ccc(N2CCN(C(=O)c3cn(C4CCCC4)c(=O)c4c3c3ccccc3n4C)CC2)cc1 do in these assays?
FUS yeast rescue: inconclusive; TDP43 rescue: 20µM*; aSyn yeast inh: 14%; Abeta yeast res: inactive

What do the screens show for `COc1ccc2[nH]c3c(c2c1)CCN1C(=O)C(CC(=O)NCC24CC5CC(CC(C5)C2)C4)C[C@H](C(=O)N2CCOCC2)[C@@]31C` (stereo not given in full)?
FUS yeast rescue: inactive; TDP43 rescue: 18%; aSyn yeast inh: 0%; Abeta yeast res: inactive

How did Cc1ccc2oc(-c3ccc(C)c(NC(=O)COc4ccc(Cl)cc4C)c3)nc2c1 do in these assays?
aSyn yeast inh: -3%

How did O=S(=O)(c1ccccc1C(F)(F)F)N1CCN(c2nc(-c3cccs3)nc3ccccc23)CC1 do in these assays?
aSyn yeast inh: 2%

What do the screens show for `CCOc1ccc(C2C=C(c3ccccc3)Nc3nnnn32)cc1` (stereo not given)?
FUS yeast rescue: inactive; TDP43 rescue: 1%; aSyn yeast inh: -4%; Abeta yeast res: inactive
